In PubChem BioAssay (NCI) one finds growth data, which are given here for 39 compounds.

SMILES strings stand for the structures. Several values for one entry are separate records, joined by “and”; a condition that tells them apart may be missing. Identical values can stand only once. This is part of a sample that, as a whole, favours compounds with a hit. Of some 83,000 tested, about 20% had one in any assay.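 Results are percent growth after 48 hours of single-concentration exposure. 100 means growth as in untreated cells, lower positive values show inhibition; negative values down to -100 show cell death.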 Values without a mark were called inactive. Activity calls are given as the source filed them.

One test has as its system RPMI-8226 leukemia. Nature of the test: NCI-60 one-dose screen, 48 h (100 = growth as untreated, 0 = no growth, -100 = all killed). The note with it: 10 µM. Here is the method: Growth inhibition of the RPMI-8226 human tumor cell line is measured as a screen for anti-cancer activity. Cells are grown in 96 well plates and exposed to the test compound for 48 hours. Compounds are tested at a single concentration, which is 10^-5 M for most compounds. The reported endpoint is percent growth (GI% or GIPRCNT), where numbers from 0 - 100% represent growth inhibition, and numbers from -100% - 0 represent cell death. For example, a value of 40 represents 60% growth inhibition. A value of 0 means no net growth occurred over the course of the experiment. A value of -40 indicates 40% of cells at the beginning of the experiment died by the end of the experiment. A value of -100 means all cells are dead at the end of the experiment.
NCI-60 Human Tumor Cell Lines Screen was performed using the standard one-dose NCI protocol, which is described in more detail at https://dtp.cancer.gov/discovery_development/nci-60/default.htm.
Compounds with GIPRCNT values below 10 were considered active. Activity score was based on GIPRCNT using the following formula: […]
Score is 0 for GIPRCNT values of 100 or above, 50 for GIPRCNT values of 0, and 100 for GIPRCNT values of -100.
`CS/C(=C\c1ccc(C(=O)c2ccc(C)cc2)n1C)S(C)=O` (stereo not given): the growth is 70.2%.

The test is the same for the next values; noted with them: 10 µM unless noted.
Take `O=C(c1ccc(Cl)cc1)C1C(c2ccccc2)C1[N+](=O)[O-]` (stereo not given): the growth was 96.3%.
With `CCN(CC)Cc1cc2[nH]c3c4ccc(Cl)cc4ncc3c2cc1OC`, the growth is -39.2% (active).
With `Cc1cc(Cl)nc(Nc2ccccc2)n1`, the growth was 117%.
Still for that read-out and setting: the result for `CCOC(=O)NC(N)=O` reads 101% and 99.4%; that for `CCCC(=O)Oc1ccc2ccccc2c1`, 94.4%.
The same measure, in the same setting: to `O=C1C(=O)c2ccccc2C(O)=C1CC=C(Cl)Cl` belongs 44.7% and 41.7%; to `Cc1cc(O)c(C(C)C)cc1N=O`, 97.2%; to `N=c1sc2ccccc2n1CC(=O)O`, 93.7%.
With `S=c1nc[nH]c2nc[nH]c12`, the growth is 24.9%.
Same read-out and setting: to `CCN(C)c1ccccc1` belongs 104%; to `CCOC(=O)C1=CC(=O)CC(C)(C)O1`, 92.8% and 111%; to `N#Cc1c(N)nc2c(c(-c3ccc(Cl)cc3)nn2-c2ccccc2)c1C#N`, 108% [100 µM].
As for `CC(C)(C(=O)c1cccnc1)c1cccnc1`, the growth was 97% and 92.1%.
Same read-out and setting: the result for `CCOP(=O)(OCC)/C(C#N)=C/c1c(C)[nH]c2ccccc12` reads 88.8%; that for `Cc1cnc(N)s1`, 95.9%.
On to `O=C(O)C#Cc1ccc(Cl)cc1`, for which the growth is 106%.
Same read-out and setting: the result for `Cc1nc(Nc2ccc(Cl)cc2)c2cnn(-c3ccccc3)c2n1` reads 108%.
For the compound `COC(=O)c1nc(=S)[nH]c(C(=O)OC)c1C(=O)c1ccc(OC)cc1`, the growth is 111%.
Same read-out and setting: the result for `NCCCCCC(=O)O` reads 99.6% and 94.5%; that for `CN(C)c1ccc(C(=N)c2ccc(N(C)C)cc2)cc1`, 30.6% and 25.1%; that for `OC1CCCN(Cc2ccccc2)C1` (stereo not given), 90.5%.
Same read-out and setting: the result for `CC(O)CCNC(c1ccccc1)C(O)c1ccccc1` (stereo not given) reads 89.7%; that for `CNc1ccc(O)cc1`, 102% and 87.4%; that for `CC(C)(C)OC(=O)CC1(O)CCCCC1`, 107%.
The same measure, in the same setting: to `O=C(Nc1ccccc1)OCC(CN1CCCCC1)OC(=O)Nc1ccccc1` (stereo not given) belongs 90.6%; to `CCNCc1ccccc1`, 119%; to `CCN(CC)CCNC(=O)c1ccc(NCN2C(=O)NC(c3ccccc3)(c3ccccc3)C2=O)cc1`, 104%.
Consider `Cc1ccc(N)cc1S(=O)(=O)O`, for which the growth was 103% and 102%.
For the compound `CCC/C(=N/NC(N)=O)c1ccco1`, the growth is 95.2%.
The same measure, in the same setting: to `O=C(O)c1ccc2c3ccc(C(=O)O)c4c(C(=O)O)ccc(c5ccc(C(=O)O)c1c25)c43` belongs 135%; to `CCC(C)(O)CCC(C)(O)CC` (stereo not given), 108%; to `O=C1C=CC(=O)N1Cc1ccco1`, 107%.
Regarding `ON=C(C1CCCCC1)C1CCCCC1`, the growth was 105%.
Still for that read-out and setting: to `CC(=O)Oc1cc(C)c(OC(C)=O)c(C)c1C` belongs 92.1%; to `COc1ccc(COC=O)cc1`, 103%; to `CC(=O)Oc1cc(C(C)C)c(OCCN(C)C)cc1C`, 123% and 105%.
Consider `Cc1c(Cl)cc(Cl)c(N)c1Cl`, for which the growth was 98.1%.
The same measure, in the same setting: to `Cc1ccc(S(=O)(=O)n2ccnc2)cc1` belongs 100%.

Staying with this test, now noted: 100 µM.
As for `CS/C(=C\c1ccc(C(=O)c2ccc(C)cc2)n1C)S(C)=O` (stereo not given), the growth was 56.9%.
